Shown are actives, neighbours in structure and some others; about 1.8% of the full set was active somewhere.
A1 inh: caspase 3/7 activation in MEF A1-2A-BIM cells, primary screen, A1 inhibitor project, cell-based, luminescence, HTS | Caspase-Glo 3/7 luminescence, 3 h; percent of clofoctol response, vehicle zero | caspase activation, % (concentration not given with the values) | 330,000 tested, 0.066% active | AID 2462, 2010;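 active = over half of replicate activation scores above 10%, or exactly half above 10 with the replicate mean above 10; inconclusive = replicate mean below 10 yet half the replicates above 10; inactive = over half of replicates below 10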
AI-2 QS mod: Vibrio harveyi AI-2 quorum sensing modulators, primary screen, JMH597 strain, luminescence/OD600 ratio | Vibrio harveyi JMH597 AI-2 luminescence/OD600 ratio, 9 h; stronger effect = lower value; strain lacks LuxN and CqsS sensors; 0 = neutral-control median | activity change, % at 7.5 µM | 300,000 tested, 0.4% active | AID 2094, 2009; in the data active = activity change below about -75%, passing the limit was not always enough; inconclusive = no clear call, values can overlap the other calls;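 note: luminescence divided by OD600 gain over 9 h not by final OD600 alone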
aDG glyco act: activators of alpha-DG glycosylation, primary screen, uHTS, Pro5-aDG cells, AlphaScreen; AID 624168, 2012; alpha-DG glycosylation AlphaScreen (IIH6); 0% Pro5, 100% B10-LARGE cell signal; 360,000 tested, 0.22% active; activation, % at 10 µM;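 active = activation of at least 8% versus controls, or a plate z-score of at least 8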;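 note: Pro5 are CHO cells carrying HIG-tagged alpha-DG that lacks glycosylation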
Mot1-301 SUMO: yeast Mot1-301 growth rescue at high temperature, primary screen, SUMOylation pathway inhibitor project, S. cerevisiae, ATP luminescence, 38.5C; 320,000 tested, 1% active; growth rescue, % at 18.8 µM; S. cerevisiae Mot1-301 growth rescue; percent above DMSO median, 100 means doubled; AID 2716, 2010;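 active = every valid replicate shows activation above 250% relative to neutral control wells; inactive = the rest, any valid replicate at or below 250%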
ARNT-TACC3 inh: disruptors of ARNT/TACC3 protein interaction, primary screen, biochemical, AlphaScreen, single concentration; Transforming acidic coiled-coil-containing protein 3 (Homo sapiens), Q9Y6A5; AlphaScreen His-ARNT PAS-B/GST-TACC3 binding, luminescence; TACC3 fragment carries E629A point mutation; 390,000 tested, 0.66% active; inhibition, % at 9.99 µM; AID 623870, 2012;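 active = mean inhibition of replicates at least 50% and at least half of replicates each reaching 50%; inconclusive = half or more replicates reach 50% but mean below 50%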
JMH597 growth rt: Vibrio harveyi growth inhibition, confirmation, counter-screen for AI-2 quorum sensing project, JMH597 strain, OD600 absorbance; shares compounds with AI-2 QS mod; 9 h; lacks LuxN and CqsS sensors; growth inhibition, % at 7.5 µM; 750 tested, 1% active; AID 2726, 2010;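 active = every replicate shows growth inhibition above 50%; inconclusive = at least half, but not all, replicates pass that cutoff; inactive = fewer than half of replicates pass it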
BB721 lum counter: luminescence inhibition in constitutive-on V. harveyi, confirmation, counter-screen for LuxS inhibitor project, strain BB721, luminescence readout | shares compounds with AI-2 QS mod | Vibrio harveyi BB721 luminescence, 9 h | inhibition, % at 7.5 µM | 750 tested, 95% active | AID 2727, 2010;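 active = inhibition above about 80% in every replicate, not just on average, limit read from the data; inconclusive = at least half of replicates past the limit, but not all; inactive = fewer than half of replicates past the limit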
BB721 growth rt: growth inhibition of V. harveyi BB721, confirmation, cytotoxicity control for AI-2 quorum sensing inhibitors, strain BB721, absorbance OD600 | shares compounds with AI-2 QS mod | Vibrio harveyi BB721 growth, 9 h | growth inhibition, % at 7.5 µM | 750 tested, 3% active;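 active = every replicate shows growth inhibition above 50%; inconclusive = at least half but not all replicates above 50% inhibition; inactive = under half of replicates above 50% inhibition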
AI-2 QS JMH597: Vibrio harveyi AI-2 signaling luminescence modulation – JMH597 strain, confirmation | shares compounds with AI-2 QS mod | Vibrio harveyi JMH597 AI-2 quorum sensing luminescence, 9 h; luxN and CqsS knockout, AI-2 only | inhibition, % at 7.5 µM | 750 tested, 97% active;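 active = every replicate shows more than 75% inhibition of signal versus neutral control wells; inconclusive = half to three quarters of replicates exceed 75% inhibition; inactive = fewer than half of replicates exceed 75% inhibition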
Mot1 SUMO dose: growth restoration of Mot1-301 yeast on galactose, dose response, SUMO pathway inhibitor project, whole organism, S. cerevisiae, ATP luminescence, cherry-picked samples. S. cerevisiae Mot1-301 galactose growth, 24 h; -100 = growth of slx-deleted rescue strain. growth activity, percent, % at 42 µM. AID 493004, 2010. shares compounds with Mot1-301 SUMO. 2,300 tested, under 10 active;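 active = Signal drops as the depositor expects, and the fitted half-maximal dose is no more than ten times the top valid tested dose; inconclusive = Poor fit, or a flat curve whose signal drops by 30% to 70%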;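 note: more negative values mean stronger growth rescue toward the control strain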
aDG conf: alpha-DG glycosylation enhancers, retest, confirmation, single concentration, Pro5-aDG cells. IIH6 AlphaLISA; scaled to LARGE-overexpressing B10 cells as 100%. shares compounds with aDG glyco act. activation, % at 10 µM (by protocol). 600 tested, 17% active;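 active = activation of at least 7% in one or more replicates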;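 note: cells exposed to compound for two days before detection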
Large screens that a line does not name were inactive (follow-up assays come after a bar, where shown).

CCOc1ccc(S(=O)(=O)N2CCN(c3ccccc3)CC2)c2cccnc12	none (no result: ARNT-TACC3 inh)
C[C@@H]1CN([C@@H](C)CO)C(=O)c2cccc(NS(=O)(=O)c3ccc(Cl)cc3)c2O[C@H]1CN(C)Cc1ccc(C(F)(F)F)cc1	none (no result: A1 inh, AI-2 QS mod, aDG glyco act, Mot1-301 SUMO)
CN1CC(=O)N(CC(=O)Nc2ccc(Cl)c(C(F)(F)F)c2)C1=O	AI-2 QS mod -95.6, aDG glyco act 5.9 | JMH597 growth rt inactive | BB721 lum counter 99.1 | BB721 growth rt inactive | AI-2 QS JMH597 99.3 | aDG conf inactive
COc1ccc(CC(=O)O/N=C(\N)c2ccc(OC)cc2)cc1	AI-2 QS mod -94 | JMH597 growth rt inactive | BB721 lum counter 97 | BB721 growth rt inactive | AI-2 QS JMH597 98
c1ccc(OCc2nnc(-c3ccccc3)o2)cc1	AI-2 QS mod -87.9 (no result: Mot1-301 SUMO) | JMH597 growth rt inactive | BB721 lum counter 96.7 | BB721 growth rt inactive | AI-2 QS JMH597 97.1
NN1C(=O)NC(c2ccccc2)(c2ccccc2)C1=O	Mot1-301 SUMO 543.4 (no result: ARNT-TACC3 inh) | Mot1 SUMO dose inactive
Cc1cccc(N/C(N)=N/c2nc3c(c(=O)[nH]2)CCCC3)c1	none
C/C(=N\NC(=O)Cc1csc(N2CCOCC2)n1)c1ccccc1	Mot1-301 SUMO 475.7 | Mot1 SUMO dose inactive
COc1cc(C(=O)NCCOc2ccccc2)cc(OC)c1OC	none
Cc1nnc(NC(=O)c2ccc(-c3cccc(C(F)(F)F)c3)o2)s1	Mot1-301 SUMO active (no result: AI-2 QS mod, ARNT-TACC3 inh) | Mot1 SUMO dose inactive
COc1cccc(-c2csc(N3CCN(CC(=O)NNC(=O)c4ccc(Br)cc4)CC3)n2)c1	none
CN(CCNC(=O)c1cc2c(=O)n(C)c3ccccc3c2n1C)Cc1ccccc1	none
N#Cc1nc(-c2ccccc2F)oc1NCc1ccccc1	AI-2 QS mod -90.1 | JMH597 growth rt inactive | BB721 lum counter 95.8 | BB721 growth rt inactive | AI-2 QS JMH597 97.2
O=C(NCCc1c[nH]c2ccccc12)c1ccc2c(c1)OCO2	AI-2 QS mod -85 (no result: ARNT-TACC3 inh) | JMH597 growth rt inactive | BB721 lum counter 93 | BB721 growth rt inactive | AI-2 QS JMH597 97
C#CCNC(=O)c1cc(-c2ccccc2)sc1N	none (no result: A1 inh, AI-2 QS mod, Mot1-301 SUMO, ARNT-TACC3 inh)
Cc1ccn2cc(-c3cnoc3C)nc2c1	Mot1-301 SUMO 692 | Mot1 SUMO dose inactive
COc1cc(C(=O)NCCC2=CCCCC2)cc(OC)c1OC	Mot1-301 SUMO 807 (no result: A1 inh) | Mot1 SUMO dose inactive
O=c1oc2cc(S(=O)(=O)NCCCO)ccc2c2ccc(S(=O)(=O)NCCCO)cc12	Mot1-301 SUMO 461 | Mot1 SUMO dose inactive
O=C(c1cn(-c2ccccc2)nc1-c1cccs1)N1CCOCC1	Mot1-301 SUMO active | Mot1 SUMO dose inactive
O=C(CSc1nc(-c2ccccc2)nc2ccc(F)cc12)Nc1cccc(C(=O)O)c1	Mot1-301 SUMO 534.6 | Mot1 SUMO dose inactive
N#Cc1nc(-c2cccs2)oc1NCc1ccc2c(c1)OCO2	AI-2 QS mod -85.4 | JMH597 growth rt inactive | BB721 lum counter 93.7 | BB721 growth rt inactive | AI-2 QS JMH597 96.3
O=C(COn1nnc2ccc(Cl)cc21)NC1CCS(=O)(=O)C1 (stereo not given)	none (no result: A1 inh, AI-2 QS mod, Mot1-301 SUMO)
Cc1cc(C)c(NC(=O)COC(=O)c2cccc3c2C(=O)c2ccccc2C3=O)c(C)c1	none
S=C(Nc1ccc2nc(-c3ccccn3)c(-c3ccccn3)nc2c1)N1CCCCCC1	none
CC(C)CNC(=O)COC(=O)c1c2c(nc3ccccc13)CCC2	none
COc1ccc(CN2CC(=O)N(c3ccccc3C)C2=S)cc1OC	Mot1-301 SUMO 672.3 | Mot1 SUMO dose inactive
COc1ccc(N=Cc2sc3ccccc3c2Cl)cc1	none
Nc1cc(=O)[nH]c(SCC(=O)NNC(=O)c2ccccc2)n1	none
Brc1ccc2nc(-c3ccccc3)c(Cc3ccsc3)n2c1	none (no result: A1 inh, AI-2 QS mod, Mot1-301 SUMO, ARNT-TACC3 inh)
O=C(COn1nnc2ccc(Cl)cc21)NCc1ccccc1	AI-2 QS mod -89 | JMH597 growth rt inactive | BB721 lum counter 96 | BB721 growth rt inactive | AI-2 QS JMH597 97
COc1ccc(-c2cc(C(=O)Nc3cc(C)ccc3O)no2)cc1	Mot1-301 SUMO 369 | Mot1 SUMO dose inactive
Cc1ccc(CN(C)C(=O)c2cc(COc3cccc(C(F)(F)F)c3)on2)o1	AI-2 QS mod -81 | JMH597 growth rt 65 | BB721 lum counter 95 | BB721 growth rt 87 | AI-2 QS JMH597 96
O=C(Nc1ccc(N2CCN(C(=O)c3ccco3)CC2)cc1)c1ccccc1	none
Cc1occc1-c1nnc(SCC(=O)N2CCN(c3ccccc3)CC2)n1C	Mot1-301 SUMO 495 | Mot1 SUMO dose inactive
Cc1cccc2nc(CSc3nc4ccccc4[nH]3)cn12	AI-2 QS mod inconclusive | JMH597 growth rt inactive | BB721 lum counter 96 | BB721 growth rt inactive | AI-2 QS JMH597 97
O=C(Nc1ccc(Oc2ccc3ccccc3c2)cc1)c1ccco1	AI-2 QS mod -96 | JMH597 growth rt inactive | BB721 lum counter 99 | BB721 growth rt 102 | AI-2 QS JMH597 99
c1ccc(CN2CCN(c3nc(-c4ccccn4)nc4ccccc34)CC2)cc1	none
O=C1NCCCC1C(=O)N/N=C/c1ccc(Cl)cc1 (stereo not given)	none

Source: PubChem BioAssay
